From PubChem
SARS PLpro yeast: inhibitors of SARS-CoV papain-like protease in yeast. actives 0.19% (n = 330,000). S. cerevisiae expressing SARS-CoV PLpro, growth rescue. AID 485353. Potency, µM (doses to about 32.9 µM), for inactives: at the highest dose activity, positive = growth rescue, actives largely listed as activators; calls by dose curve; further: 0% is about no effect; nearly all actives have a fitted effect of over 55% in size
Pf growth 48h: inhibits P. falciparum growth in the first generation, 48 h | AID 504832 | P. falciparum luciferase growth in erythrocytes, 48 h | Potency, µM (titrated, usually from 28.7 µM), inactives show top-dose activity change, negative = inhibition, most hits filed as inhibitors | actives 5.9% (n = 310,000); further: on the % scale 0 is the no-effect control and ±100 the full control effect
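Here the parasites carry a stable luciferase gene and grow inside erythrocytes in Albumax-based RPMI medium with compound for one erythrocytic cycle. Activity is scored as loss of luminescent signal.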
Sm TGR inh: blocks Schistosoma mansoni thioredoxin glutathione reductase; Q962Y6; purified TGR, DTNB reduction, TNB absorbance 405 nm; Potency, µM (titrated, usually from 114 µM), for inactives: at the highest dose activity change, negative = inhibition, hits mostly inhibitors; actives 3% (n = 360,000); further: on the % scale 0 is the no-effect control and ±100 the full control effect; nearly all actives have a fitted effect of over 60% in size
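Kinetic colorimetric format: TGR-catalysed, NADPH-driven DTNB reduction monitored via TNB absorbance. Enzyme dispensed at 20 nM; compound exposure 15 min at room temperature before reaction start.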
Pf growth 96h: P. falciparum growth inhibition at 96 hour, primary screen for plastid delayed-death inhibitors; P. falciparum luciferase reporter growth, 96 h; Potency, µM (top dose mostly 28.7 µM), without a hit: top-dose activity change, negative = inhibition, most hits filed as inhibitors; actives 6.9% (n = 320,000); AID 504834; further: on the % scale 0 is the no-effect control and ±100 the full control effect
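Erythrocytes infected with luciferase-expressing P. falciparum were dispensed at 2% hematocrit and 0.05% parasitemia (final), then incubated with compounds 96 hours at 37 C in 5% CO2. Luminescence after detection reagent addition reported growth.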
Active calls of the source: *; ? = inconclusive; / = no result given; [ ] = remark or other dose. Sampled rows, rich in hits. Any-hit rate of the full collection: about 12%. Unless noted, the call rests on the fitted dose curve; in most records, active means well fitted curve in the direction sought with a large enough effect; inconclusive means small, poorly fitted or top-dose-only effect, or another doubt; inactive means no such curve, though single readings can be large; an effect the other way counts as inactive or inconclusive. Potency means the concentration at half of the fitted maximal effect.

SMILES	SARS PLpro yeast	Pf growth 48h	Sm TGR inh	Pf growth 96h
COc1ccc(S(=O)(=O)N2CCCCCC2)cc1C(=O)N1CCN(c2ccccc2C)CC1	5.0%	11.7µM*	-4.2%	5.86µM*
COc1cc(/C=N/NC(=O)c2cccs2)ccc1OCc1ccccc1	3.9%	?	2.8%	?
O=c1oc(-c2ccc(Br)cc2)nc2ccccc12	1.6%	3.0%	-10.2%	5.86µM*
COc1ccccc1-n1c(SCC(=O)NC(C)(C)C)nc(O)cc1=O	4.8%	2.33µM*	-3.1%	35.4%
COc1ccc2c(c1)OC[C@H]1[C@H]2N2C(=O)c3cc(OC)c(OC)cc3NC(=O)[C@@]2(C)[C@H]1c1ccccc1	2.5%	2.33µM*	-9.0%	6.57µM*
CN1CCN(C2=Cc3ccccc3Sc3cc(F)ccc32)CC1	-32.9%	?	-0.7%	-101.6%
CCOC(=O)C(CC)n1cnc2c(nnn2-c2ccc(F)cc2)c1=O (centres undefined)	1.8%	4.8%	3.8%	26.1%
Cc1cc(C)c(NC(=O)OCCN2CCOCC2)c(C)c1	1.4%	2.2%	-3.0%	0.233µM*
COc1ccccc1NS(=O)(=O)c1cc(C(=O)NCC(c2ccco2)N2CCCCC2)ccc1C (centres undefined)	/	11.7µM*	-33.6%	8.28µM*
Cc1cc(F)ccc1NC(=O)C(C(C)C)N1Cc2ccccc2C1=O (centres undefined)	/	/	-13.2%	/
CCOC(=O)c1ccc(NC(=S)N2CCN(CCN=CC3=C(O)CC(C)(C)CC3=O)CC2)cc1	2.5%	-25.0%	1.12µM*	4.9%
CCOc1ccc(-c2nc(C#N)c(NCc3ccc4c(c3)OCO4)o2)cc1	3.1%	21.9%	-4.8%	8.28µM*
c1nnc(NC2=NCCCCC2)s1	-2.7%	31.0%	5.4%	5.86µM*
O=C1C(Cc2ccccc2)Nc2ncnc(N3CCOCC3)c2N1Cc1ccc(Cl)cc1 (centres undefined)	-4.3%	9.28µM*	?	0.0%
COc1cc(C2c3c(oc4ccccc4c3=O)C(=O)N2c2nncs2)cc(OC)c1OC (centres undefined)	/	/	8.8%	/
CCN(CC)C(=O)c1[nH]cnc1C(=O)Nc1ccc(C)cc1	5.5%	37.3%	-32.0%	12.9%
O=C(NCc1ccccc1)c1nc(S(=O)(=O)Cc2ccccc2)ncc1Cl	-12.8%	15.2%	8.91µM*	?
O=C(Nc1ccccc1Cl)c1ccc2ccccc2c1	1.3%	24.3%	4.2%	?
COc1ccc(S(=O)(=O)N2CCC(C(=O)NCC3CC3)CC2)cc1	-0.6%	10.4µM*	1.0%	3.1%
COC(=O)c1c(-c2ccc(OC)c(OC)c2)csc1N	2.3%	?	3.0%	-29.2%
Cc1ccc(N/N=C2\CC(=O)c3ccccc32)cc1Cl	-0.4%	4.65µM*	?	2.94µM*
O=C1NC(=S)N(C(=O)c2ccc(F)cc2)/C1=C/c1cccnc1	-0.2%	?	-7.8%	?
COc1ccc(NC(=O)c2ccc(NCCCN3CCOCC3)c([N+](=O)[O-])c2)cc1	3.8%	?	-8.7%	-2.7%
CCCc1ccc(S(=O)(=O)N2CCC(Oc3ccc(-n4cnnn4)cc3)CC2)cc1	/	/	1.6%	/
CCOc1ccc(CCNC(=O)c2ccc(OCc3c(C)noc3C)cc2)cc1OCC	-0.7%	?	0.0%	7.38µM*
SMILES	SARS PLpro yeast	Pf growth 48h	Sm TGR inh	Pf growth 96h
CCCc1ccc(S(=O)(=O)N/N=C(/C)c2ccc3c(c2)OCO3)cc1	3.1%	13.7%	-3.7%	-42.2%
Cc1ccc(-n2nc(CO)c(C(=O)NC(C)c3ccccc3)n2)cc1C (centres undefined)	/	/	0.4%	/
O=C1NC(=O)C(=Cc2ccccc2Oc2ccc(F)cc2)C(=O)N1	-1.6%	-2.2%	70.8µM*	15.2%
COc1ccc(OC)c(N2C(=O)NC(=O)/C(=C\c3ccc([N+](=O)[O-])s3)C2=O)c1	-5.2%	-13.5%	11.2µM*	7.5%
CC(OC(=O)c1ccccc1NS(=O)(=O)c1cccc(C(F)(F)F)c1)C(=O)N(C)Cc1ccccc1 (centres undefined)	2.1%	?	-3.1%	10.4µM*
COc1ccc2ccccc2c1CN(C)Cc1ccccc1	1.6%	9.4%	-25.8%	?
Cn1cccc1Cc1nnc(SCC(=O)NCc2ccco2)n1CCc1ccccc1	-1.1%	-7.4%	50.1µM*	12.5%
COc1cc2cc(C(c3nnnn3C(C)(C)C)N3CCc4ccccc43)c(=O)[nH]c2cc1OC (centres undefined)	4.4%	?	0.0%	?
CC(=O)c1cccc(NC(=O)CN2C(=O)COc3ccc(S(=O)(=O)N4CCOCC4)cc32)c1	-2.2%	?	9.6%	11.7µM*
CCOc1ccccc1CNC(=O)C1CCCN(c2ncnc3onc(-c4ccc(F)cc4)c23)C1 (centres undefined)	/	/	-3.8%	/
COc1ccc(CNC(=O)c2cccnc2)cc1	24.2%	5.1%	-23.6%	?
COc1ccc(/C=C/C(=O)NCC(c2ccc(F)cc2)N2CCOCC2)cc1OC (centres undefined)	5.5%	8.28µM*	-2.5%	?
Cc1nc(C)c(-c2ccc(SCC(=O)Nc3cccc(C)c3C)nn2)s1	/	/	0.4%	/
CCOC(=O)C1(Cc2cccc(OC)c2)CCN(Cc2ccccc2OC)CC1	-0.4%	11.1%	1.1%	20.3%
Cc1cccc(NC(=O)CC2C(=O)OCCN2Cc2ccccc2)c1 (centres undefined)	/	/	-23.3%	/
CCSC1=NC2(CCN(C(=O)NC3CCCCC3)CC2)N=C1c1ccc(C)cc1	/	/	6.4%	/
CCCS(=O)(=O)N1CCc2ccc(NC(=O)c3ccccc3Cl)cc2C1	-1.2%	15.3%	-2.1%	21.9%
CC(C)CCNC(=O)c1cc(-c2cccnc2)nc2ccc(S(=O)(=O)N3CCC(C)CC3)cc12	/	/	9.6%	/
O=C(c1cn(-c2ccccc2)nc1-c1cccs1)N1CCN(c2ccc(F)cc2)CC1	-7.5%	?	6.1%	9.28µM*
C#CCOCCOCCOCCNc1nc(N2CCN(C(=O)[C@H](CCCCN)n3cc(CC(C)O)nn3)CC2)nc(N2CCN(C(=O)[C@H](CCCCN)n3cc(CC(C)O)nn3)CC2)n1 (some centres undefined)	0.8%	-20.9%	-30.7%	62.2%
Cc1ccc(S(=O)(=O)N2CCC(C(=O)NC3CC3)CC2)cc1	0.7%	2.33µM*	7.5%	5.3%
CCOc1ccc(NS(=O)(=O)c2ccc3[nH]cc(C(=O)N4CCCC4)c(=O)c3c2)cc1	/	/	-7.1%	/
COc1ccc(COC(=O)c2ccc(Cl)c(S(=O)(=O)N3CC(C)OC(C)C3)c2)cc1 (centres undefined)	-3.6%	4.65µM*	3.4%	6.57µM*
Cc1ccc(Cl)cc1NC(=O)C1COc2ccccc2O1 (centres undefined)	-3.0%	-5.4%	9.8%	-11.3%
COc1ccccc1C(=O)N(Cc1ccco1)C1CCS(=O)(=O)C1 (centres undefined)	10.7%	15.5%	35.5µM*	/
COc1cccc(CN(C(=O)c2ccco2)C2CCS(=O)(=O)C2)c1 (centres undefined)	2.3%	8.2%	-5.1%	?
CN(C)CCCN(C(=O)c1ccc(C(=O)c2ccccc2)cc1)c1nc2cc3c(cc2s1)OCO3	-1.6%	11.7µM*	7.0%	-20.1%
Cc1nn(C2CCS(=O)(=O)C2)c(Cl)c1/C=C/C(=O)OCC(=O)c1cc(C)n(-c2ccc(F)cc2)c1C (centres undefined)	22.8%	14.7µM*	-9.6%	?
